Our source for the outcome and AC50 values is PubChem BioAssay (EPA / NIEHS).

Assay [1] in a line: ATG_ISRE_CIS: Attagene CIS-FACTORIAL HepG2 Assay for human Interferon Regulatory Factor 1 (IRF1) binding to an Interferon-Stimulated Response Element (ISRE) (AID 2282948). The note with it: HepG2 ISRE cis-reporter (Attagene), mRNA transcription readout; actives raise or lower the signal. Put shortly:
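Multiplexed mRNA reporter readout in human liver HepG2 cells: cis-element-driven reporters transfected, compound added for 24 h, transcripts amplified, fluorescently labelled and sized by capillary electrophoresis; curve fitting bidirectional against DMSO.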

A short description of assay [2]: ATG_M_32_CIS: Attagene CIS-FACTORIAL HepG2 Assay for M32 Transcription Factor (Internal Marker) (AID 2282949).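 Also: background control marker of the multiplexed CIS panel rather than a real target.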 The note with it: HepG2 Attagene cis-factorial M32 reporter, mRNA; actives raise or lower the signal. The method in brief:
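HepG2 transfectants (cis-regulated reporter transcription units) dosed 24 h. Reporter mRNA by RT-PCR plus CE, analysed as gain or loss relative to DMSO.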

Assay [3] can be described thus: ATG_M_06_CIS: Attagene CIS-FACTORIAL HepG2 Assay for M06 Transcription Factor (Internal Marker) (AID 2282950). The settings on record: HepG2 Attagene CIS-FACTORIAL M06 internal marker reporter; actives raise or lower the signal. The method in brief:
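Fluorescence-labelled RT-PCR products from cis-promoter reporter units, cut with HpaI and resolved by capillary electrophoresis, give the signal. Cells are human HepG2, dosed for 24 h. Serves as background control, fitted relative to DMSO.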

Assay [4] deals with Hypoxia-inducible factor 1-alpha (Homo sapiens) (UniProt Q16665). Description: ATG_HIF1a_CIS: Attagene CIS-FACTORIAL HepG2 Assay for human Hypoxia Inducible Factor 1 (HIF1A) (AID 2282951). The settings on record: HepG2 Attagene cis-factorial HIF1a reporter transcription; actives raise or lower the signal. Put shortly:
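Measures endogenous transcription-factor activity through cis-regulated reporter mRNA in HepG2. Cells dosed 24 h; transcripts quantified by RT-PCR with 6-FAM-labelled products separated by capillary electrophoresis; DMSO serves as negative control.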

The target of assay [5] is Hepatocyte nuclear factor 6 (Homo sapiens) (UniProt Q9UBC0). Description: ATG_HNF6_CIS: Attagene CIS-FACTORIAL HepG2 Assay for human Hepatocyte Nuclear Factor 6 (HNF6) (AID 2282952). The settings on record: HepG2 Attagene cis-factorial HNF6 reporter transcription; actives raise or lower the signal. Put shortly:
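Endogenous factor activity read in transiently transfected HepG2 via promoter-regulated reporter transcripts. RNA harvested 24 h post-dosing, reverse-transcribed, PCR-amplified, FAM-labelled, HpaI-digested and resolved by capillary electrophoresis; fitted in both directions against DMSO.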

Assay [6] deals with Heat shock factor protein 1 (Homo sapiens) (UniProt Q00613). Description: ATG_HSE_CIS: Attagene CIS-FACTORIAL HepG2 Assay for human Heat Shock Transcription Factor 1 (HSE) (AID 2282953). The note with it: HepG2 HSE cis-reporter, Attagene RNA transcription; actives raise or lower the signal. The method in brief:
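After a 24 h incubation with test chemical, transfected HepG2 cells were harvested for RNA; reporter transcripts were measured by RT-PCR and capillary electrophoresis. Values reflect gain or loss of signal relative to DMSO.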

The nature of assay [7]: ATG_MRE_CIS: Attagene CIS-FACTORIAL HepG2 Assay for human Metal Responsive Element (MRE) (AID 2282954). The note with it: HepG2 MRE cis-reporter transcription, Attagene multiplex; actives raise or lower the signal. The method in brief: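 Endogenous MRE-dependent transcription read as reporter mRNA in transiently transfected human HepG2 cells at 24 h. RNA reverse-transcribed, PCR-amplified, labelled and resolved by capillary electrophoresis; gain or loss relative to DMSO.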

Assay [8] concerns the target Paired box protein Pax-6 (Homo sapiens) (UniProt P26367). Description: ATG_Pax6_CIS: Attagene CIS-FACTORIAL HepG2 Assay for human Paired Box 6 (PAX6) (AID 2282956). The note with it: HepG2 CIS-FACTORIAL PAX6 reporter transcription, RNA readout; actives raise or lower the signal. Put shortly:
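Fluorescent RT-PCR products separated by capillary electrophoresis report PAX6-linked promoter mRNA in HepG2 cells 24 h post-dose. Curves fitted bidirectionally, DMSO as negative control.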

Assay [9] in a line: ATG_PXRE_CIS: Attagene CIS-FACTORIAL HepG2 Assay for human Pregnane X Receptor Element (PXRE) (AID 2282957). The settings on record: HepG2 Attagene CIS-FACTORIAL PXRE reporter, mRNA; actives raise or lower the signal. Put shortly:
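Reporter transcripts under endogenous PXR-responsive cis-regulation quantified from total RNA of transfected HepG2 cells 24 h post-dosing, via RT-PCR with fluorescent primer extension and capillary electrophoresis. Gain or loss of signal fitted against DMSO baseline.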

Assay [10] is described as follows: ATG_RORE_CIS: Attagene CIS-FACTORIAL HepG2 Assay for human RAR-related Orphan Receptor Element (RORE) (AID 2282959). The note with it: HepG2 Attagene cis-factorial RORE reporter, mRNA; actives raise or lower the signal. Put shortly:
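Cells were HepG2 carrying transfected cis-regulated reporter constructs, dosed for 24 hours. Total RNA was reverse-transcribed and reporter cDNA amplified, fluorescently labeled and sized by capillary electrophoresis. Activity was fitted bidirectionally relative to DMSO.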

Assay [11] in a line: ATG_Sox_CIS: Attagene CIS-FACTORIAL HepG2 Assay for human SRY-box transcription factor (SOX) (AID 2282960). The note with it: HepG2 Attagene cis-factorial SOX reporter, mRNA; actives raise or lower the signal. Put shortly:
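Transient MRTU transfection of HepG2; 24 h compound incubation; TriZol RNA, oligo(dT) RT, PCR, 6-FAM primer extension, HpaI cut, CE. Bidirectional fit, DMSO = baseline.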

Assay [12] has as its target Transcription factor Sp1 (Homo sapiens) (UniProt P08047). Description: ATG_Sp1_CIS: Attagene CIS-FACTORIAL HepG2 Assay for human Specificity Protein 1 (Sp1) (AID 2282961). The note with it: HepG2 Sp1 cis-reporter transcription, actives raise or lower the signal. Put shortly: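 Endogenous Sp1 activity was gauged in human liver HepG2 cells bearing transfected reporter units under a cis-regulating promoter. After 24 h dosing, reporter mRNA was quantified by RT-PCR with capillary electrophoresis, and activity fitted bidirectionally versus DMSO.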

A short description of assay [13]: ATG_SREBP_CIS: Attagene CIS-FACTORIAL HepG2 Assay for human Sterol Regulatory Element Binding (SREBP) (AID 2282962). The settings on record: HepG2 Attagene cis-factorial SREBP reporter, mRNA; actives raise or lower the signal. Put shortly: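 Endogenous factor activity is measured in HepG2 through multiplexed reporter units under cis-element control. Following a 24 h incubation, reporter transcripts are reverse-transcribed, PCR-amplified and sized by capillary electrophoresis; activity is fitted in both directions relative to DMSO.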

The target in assay [14] is Signal transducer and activator of transcription 3 (Homo sapiens) (UniProt P40763). Description: ATG_STAT3_CIS: Attagene CIS-FACTORIAL HepG2 Assay for human Signal Transducer and Activator of Transcription 3 (STAT3) (AID 2282963). The settings on record: HepG2, Attagene cis-factorial STAT3 reporter transcription; actives raise or lower the signal. Put shortly:
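Readout is reporter transcript quantified by RT-PCR and capillary electrophoresis, with 6-FAM primer extension and HpaI digestion. Total RNA is taken 24 h after dosing transiently transfected HepG2 carrying cis-regulated reporter units. Bidirectional fit against DMSO.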

Assay [15] is described as follows: ATG_TA_CIS: Attagene CIS-FACTORIAL HepG2 Assay for human TA Basal Promoter (AID 2282964). The note with it: HepG2 Attagene CIS-factorial TA basal promoter reporter; actives raise or lower the signal. Put shortly: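 Multiplexed mRNA reporter assay, HepG2, 24 h. Reporter cDNA amplified, 6-FAM primer-extended, HpaI-cut, CE-sized; DMSO = negative control and baseline.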

Assay [16] is described as follows: ATG_TCF_b_cat_CIS: Attagene CIS-FACTORIAL HepG2 Assay for human T-Cell-Factor with beta-catenin (TCF/b-cat) (AID 2282965). The note with it: HepG2 TCF/beta-catenin cis-reporter transcription, actives raise or lower the signal. The method in brief:
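Measured: reporter mRNA in HepG2 transiently transfected with cis-promoter reporter units, 24 h after chemical addition. Fitting was bidirectional, DMSO as negative control.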

The nature of assay [17]: ATG_PBREM_CIS: Attagene CIS-FACTORIAL HepG2 Assay for human Phenobarbital-responsive Enhancer Module (PBREM) (AID 2282955). The settings on record: HepG2 PBREM cis-reporter, Attagene multiplexed transcription; actives raise or lower the signal. The method in brief:
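Fluorescence of labelled reporter cDNA fragments, resolved by capillary electrophoresis, gives mRNA induction in transfected HepG2 cells treated for 24 h; DMSO serves as negative control and baseline.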

Assay [18] is described as follows: ATG_PPRE_CIS: Attagene CIS-FACTORIAL HepG2 Assay for human Peroxisome Proliferator-activated Response Element (PPRE) (AID 2282958). The note with it: HepG2 PPRE cis-element reporter, Attagene transcription factor profiling; actives raise or lower the signal. Put shortly: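 Cells are first transfected transiently with the multiplexed reporter library, then dosed for 24 h. Total RNA is reverse-transcribed, amplified, fluorescently end-labeled and HpaI-cut before capillary electrophoresis; activity is fitted bidirectionally against DMSO controls.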

Activity calls are given as the source filed them. The calls were made as follows: active = hit-call score of the fitted dose curve at least 0.9, where 1 is the maximum; inactive = score below 0.9.

Signal transducer and activator of transcription 3 (Homo sapiens), sequence (P40763 whole entry, looked up): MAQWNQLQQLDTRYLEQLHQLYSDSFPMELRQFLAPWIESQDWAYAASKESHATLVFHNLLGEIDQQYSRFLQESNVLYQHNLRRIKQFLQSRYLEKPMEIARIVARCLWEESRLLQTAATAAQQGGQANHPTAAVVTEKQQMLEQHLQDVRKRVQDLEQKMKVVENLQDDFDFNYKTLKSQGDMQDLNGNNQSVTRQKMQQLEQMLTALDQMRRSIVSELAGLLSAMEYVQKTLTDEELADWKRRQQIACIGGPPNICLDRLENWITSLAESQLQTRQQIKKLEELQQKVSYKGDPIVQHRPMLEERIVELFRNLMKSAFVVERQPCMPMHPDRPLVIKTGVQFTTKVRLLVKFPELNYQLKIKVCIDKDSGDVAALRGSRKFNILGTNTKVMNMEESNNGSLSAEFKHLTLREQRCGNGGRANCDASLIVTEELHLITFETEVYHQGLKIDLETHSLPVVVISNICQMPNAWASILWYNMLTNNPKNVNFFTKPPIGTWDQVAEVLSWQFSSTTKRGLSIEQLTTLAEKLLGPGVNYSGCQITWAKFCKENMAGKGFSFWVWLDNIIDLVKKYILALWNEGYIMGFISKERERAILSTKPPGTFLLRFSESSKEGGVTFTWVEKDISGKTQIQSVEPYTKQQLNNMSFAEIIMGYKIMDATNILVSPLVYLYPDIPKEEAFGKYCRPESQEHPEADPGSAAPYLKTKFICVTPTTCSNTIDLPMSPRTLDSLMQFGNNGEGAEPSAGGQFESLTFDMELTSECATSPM
Hepatocyte nuclear factor 6 (Homo sapiens), sequence (Q9UBC0 whole entry, looked up): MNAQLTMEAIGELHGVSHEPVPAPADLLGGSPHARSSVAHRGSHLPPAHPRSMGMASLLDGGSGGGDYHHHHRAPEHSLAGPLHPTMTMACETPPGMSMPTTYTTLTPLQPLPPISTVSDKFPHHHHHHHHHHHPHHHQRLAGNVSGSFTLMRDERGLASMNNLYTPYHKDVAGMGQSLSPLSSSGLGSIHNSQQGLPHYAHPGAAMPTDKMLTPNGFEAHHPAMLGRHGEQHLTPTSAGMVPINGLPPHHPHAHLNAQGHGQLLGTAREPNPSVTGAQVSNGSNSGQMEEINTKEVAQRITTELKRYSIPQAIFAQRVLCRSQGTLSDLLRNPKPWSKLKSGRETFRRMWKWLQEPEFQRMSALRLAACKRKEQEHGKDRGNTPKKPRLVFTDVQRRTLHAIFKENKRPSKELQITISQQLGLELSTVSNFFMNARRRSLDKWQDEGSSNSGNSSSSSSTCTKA
Transcription factor Sp1 (Homo sapiens), sequence (P08047 whole entry, looked up): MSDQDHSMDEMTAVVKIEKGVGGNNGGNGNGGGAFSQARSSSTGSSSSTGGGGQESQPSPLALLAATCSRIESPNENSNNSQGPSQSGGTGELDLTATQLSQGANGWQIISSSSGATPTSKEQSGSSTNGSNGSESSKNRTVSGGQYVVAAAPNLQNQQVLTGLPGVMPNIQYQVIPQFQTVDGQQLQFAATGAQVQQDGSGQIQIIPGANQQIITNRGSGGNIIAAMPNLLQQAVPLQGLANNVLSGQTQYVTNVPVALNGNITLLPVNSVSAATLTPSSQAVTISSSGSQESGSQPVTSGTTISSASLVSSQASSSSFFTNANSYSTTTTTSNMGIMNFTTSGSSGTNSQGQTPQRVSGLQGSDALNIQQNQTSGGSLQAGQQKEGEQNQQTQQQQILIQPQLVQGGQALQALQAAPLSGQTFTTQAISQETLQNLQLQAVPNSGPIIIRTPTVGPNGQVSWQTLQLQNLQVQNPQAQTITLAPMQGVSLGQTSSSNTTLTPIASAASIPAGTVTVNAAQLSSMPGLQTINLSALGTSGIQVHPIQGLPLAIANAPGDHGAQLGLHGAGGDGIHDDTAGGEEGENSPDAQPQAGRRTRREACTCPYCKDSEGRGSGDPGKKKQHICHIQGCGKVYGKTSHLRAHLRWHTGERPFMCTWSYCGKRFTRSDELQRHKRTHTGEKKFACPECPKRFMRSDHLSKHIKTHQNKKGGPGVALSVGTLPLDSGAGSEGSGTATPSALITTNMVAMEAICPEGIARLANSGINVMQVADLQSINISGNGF
Paired box protein Pax-6 (Homo sapiens), sequence (P26367 whole entry, looked up): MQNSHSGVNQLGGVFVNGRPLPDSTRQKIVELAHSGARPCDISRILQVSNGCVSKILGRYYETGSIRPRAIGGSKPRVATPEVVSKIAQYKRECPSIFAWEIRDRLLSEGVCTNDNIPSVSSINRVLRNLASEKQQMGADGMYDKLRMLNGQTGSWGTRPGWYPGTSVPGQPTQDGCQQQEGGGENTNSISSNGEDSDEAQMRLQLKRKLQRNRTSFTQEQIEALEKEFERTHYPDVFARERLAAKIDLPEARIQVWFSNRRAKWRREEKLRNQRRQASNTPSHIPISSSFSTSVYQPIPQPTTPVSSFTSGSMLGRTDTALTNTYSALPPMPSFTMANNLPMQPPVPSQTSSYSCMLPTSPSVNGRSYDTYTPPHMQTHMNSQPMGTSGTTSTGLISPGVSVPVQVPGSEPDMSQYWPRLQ
Hypoxia-inducible factor 1-alpha (Homo sapiens), sequence (Q16665 whole entry, looked up): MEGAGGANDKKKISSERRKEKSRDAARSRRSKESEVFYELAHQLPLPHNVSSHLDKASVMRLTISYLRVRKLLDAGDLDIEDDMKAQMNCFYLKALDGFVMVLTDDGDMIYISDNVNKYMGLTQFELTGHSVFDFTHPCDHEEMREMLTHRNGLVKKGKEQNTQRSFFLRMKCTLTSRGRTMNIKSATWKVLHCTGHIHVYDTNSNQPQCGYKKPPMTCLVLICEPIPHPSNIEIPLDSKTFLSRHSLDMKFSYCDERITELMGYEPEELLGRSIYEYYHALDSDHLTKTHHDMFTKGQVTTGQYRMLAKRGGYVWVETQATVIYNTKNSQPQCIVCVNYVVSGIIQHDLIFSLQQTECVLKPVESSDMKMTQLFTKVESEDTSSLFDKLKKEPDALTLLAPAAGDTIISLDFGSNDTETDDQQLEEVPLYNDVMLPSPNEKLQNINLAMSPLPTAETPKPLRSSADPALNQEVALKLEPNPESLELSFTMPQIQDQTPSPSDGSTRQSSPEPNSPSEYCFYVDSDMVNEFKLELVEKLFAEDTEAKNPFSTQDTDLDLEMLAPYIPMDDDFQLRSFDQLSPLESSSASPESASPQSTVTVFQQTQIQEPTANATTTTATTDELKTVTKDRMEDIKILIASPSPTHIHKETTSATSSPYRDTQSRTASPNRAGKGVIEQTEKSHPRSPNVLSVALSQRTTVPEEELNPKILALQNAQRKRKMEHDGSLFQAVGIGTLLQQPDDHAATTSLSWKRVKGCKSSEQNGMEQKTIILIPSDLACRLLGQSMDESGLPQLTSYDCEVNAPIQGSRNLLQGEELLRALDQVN
Heat shock factor protein 1 (Homo sapiens), sequence (Q00613 whole entry, looked up): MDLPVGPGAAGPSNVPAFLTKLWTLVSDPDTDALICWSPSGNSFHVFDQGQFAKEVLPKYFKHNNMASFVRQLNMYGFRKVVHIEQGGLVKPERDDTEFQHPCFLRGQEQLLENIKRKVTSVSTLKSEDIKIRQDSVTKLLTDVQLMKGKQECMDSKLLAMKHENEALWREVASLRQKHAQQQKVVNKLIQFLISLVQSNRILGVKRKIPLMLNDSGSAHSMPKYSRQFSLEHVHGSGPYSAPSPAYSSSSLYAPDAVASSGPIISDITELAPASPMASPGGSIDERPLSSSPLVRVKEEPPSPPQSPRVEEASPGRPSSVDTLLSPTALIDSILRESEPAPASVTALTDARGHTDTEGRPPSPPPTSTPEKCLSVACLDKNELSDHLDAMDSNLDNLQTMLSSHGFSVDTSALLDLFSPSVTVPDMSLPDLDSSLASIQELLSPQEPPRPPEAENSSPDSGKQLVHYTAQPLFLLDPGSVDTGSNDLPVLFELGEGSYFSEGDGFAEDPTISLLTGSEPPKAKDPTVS

`COc1ccccc1N=Nc1c(S(=O)(=O)O)cc2cc(S(=O)(=O)O)cc(NC(C)=O)c2c1O`: the result in [1], in assay [2], in assay [3], in assay [4], in assay [5] and in assay [6] was inactive. Also, the compound was called inactive in [7], in assay [8], in assay [10], in [11], in [12] and in assay [13]. Also, the call in assay [14], in [15] and in [16] was inactive. For the same compound, the AC50 (commonly the concentration giving half of the maximal activity seen) in assay [9] is 25.7 µM (active).
On to `NCCNc1cccc2ccccc12`, for which the call in assay [2], in assay [3], in assay [5], in assay [6], in [17] and in assay [9] was inactive. In addition, the compound was classed as inactive in assay [11], in [12] and in [15]. In addition, the half-maximal activity concentration (AC50) in [4] was 100 µM (active); in [7], 156 µM (active); in assay [8] it was 100 µM (active); in [18] it was 99.2 µM (active); in [13] it was 35.6 µM (active); in assay [16], 49.8 µM (active).
Turning to `OC[C@H]1O[C@@H](Oc2ccc(O)cc2)[C@H](O)[C@@H](O)[C@@H]1O`, the call in assay [1], in assay [2], in assay [3], in [5], in assay [6] and in assay [7] was inactive. Further, the call in assay [9], in assay [18], in assay [10], in assay [12], in assay [13] and in assay [14] was inactive. Further, the call in assay [16] was inactive.
Regarding `C[C@@H]1CCN(C(=O)[C@H](CCCN=C(N)N)NS(=O)(=O)c2cccc3c2NC[C@H](C)C3)[C@@H](C(=O)O)C1`, the compound was classed as inactive in assay [1], in assay [2], in assay [4], in assay [5], in assay [6] and in [7]. Further, the outcome in assay [17], in assay [8], in assay [9], in assay [11], in [12] and in [13] was inactive. Moreover, the compound was classed as inactive in [14], in [15] and in [16].
With `O=C1OC(=O)c2c(Cl)c(Cl)c(Cl)c(Cl)c21`, the outcome in assay [3], in assay [4], in assay [5], in assay [6], in [7] and in assay [17] was inactive. Also, the result in assay [9], in [10], in [11], in assay [12], in assay [13] and in [14] was inactive. Besides, the outcome in assay [15] and in assay [16] was inactive. Besides, the AC50 in assay [18] was 177 µM (active).
